# HP1b chromo inh: inhibitors of HP1-beta chromodomain binding to methylated histone tails; AlphaScreen HP1-beta / biotin-H3K9me3 peptide binding; Potency, µM (series often up to 114 µM), without a hit: at the top dose activity change, negative = inhibition, usual class: inhibitors; 390,000 tested, 0.56% active; note: nearly all actives have a fitted effect of over 70% in size
#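 Compound inhibition of the preformed complex between 50 nM HP1-beta and 50 nM biotinylated H3K9me3 peptide was read by AlphaScreen. Buffer was PBS pH 7.4 with 0.01% Tween-20. Incubations ran 30 min at room temperature, with 10 ug/mL donor/acceptor beads.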
# JMJD2A Tudor inh: JMJD2A Tudor domain (human) inhibition; AID 504339; Potency, µM (doses to about 114 µM), for inactives: top-dose activity change, negative = inhibition, actives largely listed as inhibitors; 390,000 tested, 4.4% active; O75164; AlphaScreen JMJD2A-Tudor / H3K4me3 peptide binding; note: % is set by controls: 0 for no effect and ±100 for the full control effect; nearly all actives have a fitted effect of over 50% in size
# Sfp inh: inhibitors of Bacillus subtilis Sfp phosphopantetheinyl transferase | Q9F4F7 | Biochemical Sfp PPTase activity, qHTS | Potency, µM, for inactives: largest response in the series, negative = inhibition, most hits filed as inhibitors | 310,000 tested, 3.5% active | AID 1490;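 note: the enzyme is Sfp with the accession as filed and its product quenches rhodamine fluorescence; 0% = enzyme reaction without inhibitor and -100% = no enzyme wells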
#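 Fluorescence-quenching assay with 15 nM Sfp, 5 uM rhodamine-CoA and 12.5 uM BHQ-2-labelled ybbR peptide in pH 7.6 Hepes/MgCl2 buffer. Enzyme was pre-incubated with compound for 15 min at room temperature. Rate was taken from the 30-min fluorescence change (525/598 nm).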
# BAZ2B inh: inhibitors of human BAZ2B bromodomain. Q9UIF8. AlphaScreen BAZ2B-H3K14Ac peptide displacement. Potency, µM (titrated, usually from 114 µM), for inactives: at the top dose activity change, negative = inhibition, actives largely listed as inhibitors. AID 504333. 360,000 tested, 4.4% active; note: % is set by controls: 0 for no effect and ±100 for the full control effect; nearly all actives have a fitted effect of over 60% in size
#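 Compounds, titrated to a top concentration of 110 uM, were incubated 30 min at room temperature with preformed BAZ2B/acetyl-K14 H3 peptide complex (50 nM each). Proximity signal was measured by AlphaScreen after 20 min with beads.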
# G9a inh: inhibitors of human histone lysine methyltransferase G9a; Potency, µM (doses to about 102 µM), inactives show at the top dose activity, negative = inhibition, most hits filed as inhibitors; 350,000 tested, 8.8% active; Q96KQ7; AID 504332; G9a H3K9 monomethylation, AlphaScreen, 2 h; note: % is set by controls: 0 for no effect and ±100 for the full control effect; nearly all actives have a fitted effect of over 75% in size
#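 Methyltransferase reactions run at room temperature for 2 h (20 nM enzyme, 500 nM biotin-H3K9 peptide, 20 uM SAM) after a 15 min compound preincubation; product detected by AlphaScreen beads and anti-H3K9me1 antibody.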
# L3MBTL1 block: blocks human L3MBTL1. AlphaScreen L3MBTL1–H3K9me1 peptide binding. Potency, µM (titrated, usually from 57.1 µM), for the others: at the top dose activity, negative = inhibition, usual class: inhibitors. 230,000 tested, 0.66% active. AID 485360; note: % is set by controls: 0 for no effect and ±100 for the full control effect; nearly all actives have a fitted effect of over 60% in size
# Target sequence (Q9Y468 whole entry, looked up): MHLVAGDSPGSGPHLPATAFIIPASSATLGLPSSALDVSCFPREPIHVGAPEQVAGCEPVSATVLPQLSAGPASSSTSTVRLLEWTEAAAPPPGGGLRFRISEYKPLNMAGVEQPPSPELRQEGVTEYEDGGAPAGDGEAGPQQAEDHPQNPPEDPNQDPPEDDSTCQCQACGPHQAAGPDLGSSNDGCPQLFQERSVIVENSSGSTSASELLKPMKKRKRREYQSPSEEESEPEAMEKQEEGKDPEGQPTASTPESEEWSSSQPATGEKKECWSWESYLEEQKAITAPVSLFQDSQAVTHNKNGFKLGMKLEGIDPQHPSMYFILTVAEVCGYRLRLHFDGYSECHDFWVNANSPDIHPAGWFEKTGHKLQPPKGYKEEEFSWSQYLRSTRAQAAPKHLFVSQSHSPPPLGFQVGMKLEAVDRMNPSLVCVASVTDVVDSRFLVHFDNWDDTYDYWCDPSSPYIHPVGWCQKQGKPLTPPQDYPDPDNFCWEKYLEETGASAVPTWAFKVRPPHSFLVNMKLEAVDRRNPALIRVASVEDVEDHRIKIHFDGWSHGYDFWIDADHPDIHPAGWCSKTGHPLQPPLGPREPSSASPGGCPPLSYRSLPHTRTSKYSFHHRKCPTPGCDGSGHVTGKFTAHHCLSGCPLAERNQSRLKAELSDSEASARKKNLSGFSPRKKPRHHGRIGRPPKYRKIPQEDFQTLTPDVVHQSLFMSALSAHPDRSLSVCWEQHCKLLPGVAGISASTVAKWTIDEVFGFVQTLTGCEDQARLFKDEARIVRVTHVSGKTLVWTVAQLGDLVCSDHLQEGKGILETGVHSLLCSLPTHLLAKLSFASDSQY
#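 AlphaScreen assay: L3MBTL1 (50 nM final) was preincubated 30 min at room temperature with biotinylated H3(1-15)K9me1 peptide (75 nM final), then 30 min with library compounds; streptavidin donor and nickel chelate acceptor beads (10 ug/mL final) added, 30 min dark.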
# An asterisk follows results filed as active; ? = inconclusive; . = no result shown; [ ] = another dose, or the depositor's remark. This is a sample that favours compounds with a hit; in the whole collection about 12% have one here. Calls come from the whole dose curve; as a rule, active = well fitted curve in the direction sought with a large enough effect; inconclusive = small, poorly fitted or top-dose-only effect, or another doubt; inactive = no such curve, though single readings can be large; an effect the other way counts as inactive or inconclusive. Potency is the fitted concentration of half-maximal effect.
SMILES,HP1b chromo inh,JMJD2A Tudor inh,Sfp inh,BAZ2B inh,G9a inh,L3MBTL1 block
Cc1ccc(S(=O)(=O)N/N=C/c2cccc3nccnc23)cc1,61%,2%,-17%,-8%,.,5%
Cc1cc(Cl)ccc1OCC(=O)n1cc(C(=O)c2cc(Cl)ccc2O)cn1,.,.,23%,-8%,79µM*,11%
COc1ccc(OC)c(N(C(=O)c2snc(C(N)=O)c2N)C(C(=O)NCc2ccccc2)c2ccc(O)cc2)c1 (stereo unspecified),-8%,-24%,5%,-21%,-40%,.
O=C1/C(=C\c2cccs2)CCC/C1=C/c1cccs1,.,.,-9%,.,?,.
Cn1cc(C(=O)[C@@H]2CCc3[nH]cnc3C2)c2ccccc21,.,.,-15%,.,-4%[12.7 µM],.
CCN(CC)CCNc1ncnc2c1sc1nc(N3CCCC3)c3c(c12)CC(C)(C)OC3,?,?,-22%,45µM*,?,-4%
CN(Cc1cccnc1)Cc1c(C(=O)N2CCc3ccccc3C2)nc2ccc(Cl)cn12,30%,-21%,-5%,-23%,50µM*,-2%
NC(N)=Nc1ccc(N=C(N)N)cc1,37%,-6%,9%,?,?,4%
Cc1nnc(SCC(=O)NNC(=O)c2ccccc2)n1-c1ccccc1,28%,50µM*,-25%,8%,-44%[59 µM],-10%
S=c1[nH]nc(Nc2cccc(Cl)c2)s1,28%,-15%,40µM*,-31%,1.4µM*,.
COc1cccc(NC(=O)c2sc(-n3nc(C)c(Cc4ccccc4Cl)c3C)nc2C)c1,58%,-14%,.,-14%,2%[59 µM],.
CC(/C=C/c1ccco1)=N\NC(=O)c1cccc(Cl)c1,-16%,-31%,?,6%,5%[59 µM],3%
CCN(/N=C/c1ccc(Cl)cc1)c1cc(=O)n(C)c(=O)[nH]1,9%,40µM*,-7%,1%,-1%[59 µM],-7%
CCOc1ccc(CN2CCN(CC3=Cc4cccc(OC)c4OC3)CC2CCO)cc1 (stereo unspecified),16%,-27%,-16%,-14%,1%[12.7 µM],3%
O=C(O)CCc1ccc(-c2cccs2)n1CC1CCCO1 (stereo unspecified),-2%,?,-20%,-33%,18µM*,15%[11.4 µM]
CC(C)c1ccc(N2C(=O)/C(=C/N(C)C)SC2=S)cc1,?,45µM*,28%,45µM*,50µM*,.
CCCOCc1cc(CN2CCN(c3cccc(Cl)c3)CC2)c(O)c2ncccc12,10%,13µM*,.,32µM*,-21%[59 µM],.
CN1C2C=C3C(C#N)=C(N)C(C#N)(C#N)[C@@H](c4cccs4)C3C1CC2 (stereo partly specified),48%,-23%,-3%,-1%,-24%[12.7 µM],.
O=C(O)c1cc(N/N=C/c2c(O)ccc3ccccc23)ccc1Cl,?,?,-23%,40µM*,20µM*,.
C[C@]12CCC(=O)C=C1CCC1C3CC[C@](O)(C(=O)CO)[C@@]3(C)CC3OC312 (stereo partly specified),.,.,-2%,.,.,.
Cc1ccc(C2C=C(c3ccc(Cl)cc3)Nc3nc(NC(=O)c4ccco4)nn32)cc1 (stereo unspecified),34%,79µM*,.,50µM*,32µM*,.
COc1ccc(OC)c(/C=C/c2nc3ccccc3c(=O)n2-c2ccc(F)c(Cl)c2)c1,61%,-4%,.,2%,2%[59 µM],.
O=C(Nc1cccc(C(=O)O)c1)Nc1ccccc1Cl,36%,1%,5%,-3%,-5%,11%
Cc1ccc(/C=N/N2CCN(c3ccccn3)CC2)cc1,0%,-31%,-2%,-32%,?,-11%
CC(=O)c1cc2c(cc1N/C(=N/S(=O)(=O)c1ccc(F)cc1)c1ccccc1)OCO2,-7%,-22%,.,-2%,-2%[59 µM],.
SMILES,HP1b chromo inh,JMJD2A Tudor inh,Sfp inh,BAZ2B inh,G9a inh,L3MBTL1 block
CCOC(=O)C1=C(C)OC(N)=C(C#N)C1c1cc2c(cc1Br)OCO2 (stereo unspecified),-9%,-34%,-9%,-39%,?,-6%
c1cncc(CNC2CCCc3ccccc32)c1 (stereo unspecified),23%,?,-3%,4%,45µM*,2%
Cc1ccc(CCNC(=O)CNS(=O)(=O)c2ccc3nc(C)sc3c2)cc1,64%,-7%,11%,-2%,.,.
COc1cccc(CNC(=O)Cn2cc3c(n2)-c2c(oc(C(=O)N4CCOCC4)c2C)CC3)c1,47%,4%,.,-21%,-4%[59 µM],.
Cc1ccc(NC(=O)c2csnn2)c(C)c1,63%,-18%[57.1 µM],4%,4%,14µM*,4%
COc1cccc(Cn2c(CNS(=O)(=O)c3ccc(F)c(Cl)c3)nc3cccnc32)c1,36%[57 µM],-19%,.,3%,3%[59 µM],.
COc1ccc(O[C@H]2C=C[C@@H](c3ccccc3)O[C@H]2COC(=O)N2CCCCC2)cc1,.,.,-7%,.,.,.
COc1ccc(/C(=N/Nc2ncnc3ccccc23)C(=O)O)cc1,10%,?,63µM*,6%,?,.
N#CC1=C(N)Oc2c(ccc3ccccc23)C1c1cccs1 (stereo unspecified),-5%,-30%,50µM*,?,7.1µM*,.
COCCNC(=O)c1cc(S(=O)(=O)N(C)c2ccccc2OC)ccc1C,50%,-4%,-11%,-14%,28µM*,-1%
CCN(c1ccc(OC)cc1)S(=O)(=O)c1ccc2[nH]c3c(c2c1)CCCCC3,-15%,?,.,?,?,.

# Screening data (PubChem BioAssay)
